HttQ103 aggreg: qHTS Multiplex Assay to Identify Dual Action Probes in a Cell Model of Huntington: Aggregate Formation (GFP). PC12 HttQ103-GFP aggregates, Acumen cytometry, 40 h. Potency, µM (highest dose often 46.1 µM), for the others: at the top dose activity change, negative = inhibition, actives largely listed as inhibitors. hit rate 1.1% among 220,000; also: % is scaled to controls: 0 for no effect and ±100 for the full control effect; nearly all actives have a fitted effect of over 60% in size
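Using laser scanning cytometry, GFP-positive aggregates were counted after lysis of PC12 cells induced with 100 nM tebufenozide to express HTT exon 1 Q103–GFP. Compounds were tested in titration.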
ATXN viability: Viability Counterscreen for Primary qHTS for Inhibitors of ATXN expression; S2 cells (HEK-293 line with an ATXN2-luciferase reporter) viability, CellTiter-Fluor protease fluorescence, 24 h; Potency, µM (top dose mostly 56.7 µM), actives largely listed as cytotoxic; hit rate 0.49% among 400,000; also: nearly all actives have a fitted effect of over 40% in size
HTT ATP protect: qHTS Multiplex Assay to Identify Dual Action Probes in a Cell Model of Huntington: Cytoprotection (ATP). PC12 HTT-Q103 induced, cytoprotection, ATP luminescence, 40 h. AID 1471, 2008. Potency, µM (highest dose often 56.4 µM), for the others: cytoprotection (ATP increase), most hits filed as activators. hit rate 0.14% among 230,000; also: % of control where 0% means no effect; nearly all actives have a fitted effect of over 45% in size
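ATP quantification (ATPlite) reports survival of PC12 cells in which tebufenozide, 100 nM final, switches on Htt exon 1 with 103 glutamines linked to GFP; compounds are titrated.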
HepG2 viability: qHTS for Inhibitors of TGF-b: Cytotox Counterscreen | hit rate 0.76% among 410,000 | HepG2 CAGA-GFP viability, ATP luminescence, 18 h | Potency, µM (series often up to 46.1 µM), without a hit: at the top dose activity change, negative = cytotoxicity, usual class: cytotoxic
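CellTiter-Glo luminescence gave cytotoxicity after 18 hours at 37 degrees C. The cells were HepG2 CAGA-GFP in 1% FBS DMEM, stimulated with 500 pg/mL TGF-beta after compound addition. %Activity was normalised to no-cell wells (complete cell-killing) and DMSO (no toxicity), and curves were fitted and classified.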
ATXN2 expr inh: Primary qHTS for Inhibitors of ATXN expression; HEK-293 ATXN2-luciferase reporter, luminescence, 24 h; Potency, µM (top dose mostly 57 µM), for inactives: at the highest dose activity change, negative = inhibition, hits mostly inhibitors; hit rate 0.72% among 360,000; AID 1745845, 2022; also: % is scaled to controls: 0 for no effect and ±100 for the full control effect; nearly all actives have a fitted effect of over 55% in size
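ATXN2-luciferase reporter cells (luciferase flanked by upstream and downstream ATXN2 gene portions) were treated 24 h at 37 °C with compounds at up to 57 uM. SteadyGlo luminescence gave expression; GF-AFC fluorescence gave viability.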
TGFb SMAD3 inh: qHTS for Inhibitors of TGF-b. HepG2 CAGA-GFP TGF-b/SMAD3 reporter, GFP fluorescence, 18 h; TGF-beta stimulated, 500 pg/mL final. hit rate 1.2% among 410,000. Potency, µM (doses to about 46.1 µM), for inactives: at the highest dose activity, negative = inhibition, hits mostly inhibitors; also: % is scaled to controls: 0 for no effect and ±100 for the full control effect; nearly all actives have a fitted effect of over 65% in size
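Inhibition of TGF-beta-driven CAGA-GFP reporter expression in HEPG2 cells is measured by cellular GFP fluorescence after 18 h stimulation with 500 pg/mL recombinant TGF-beta in 1% FBS medium at 37 degrees C.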
An asterisk follows results filed as active; i = inactive; ? = inconclusive; . = no result shown; ! = a repeat was not active; [ ] = dose if it differs, or a comment. Shown are actives, neighbours in structure and some others; about 2.8% of the full set was active somewhere. Calls follow the shape of the dose curve; as a rule, active = well fitted curve in the direction sought with a large enough effect; inconclusive = small, poorly fitted or top-dose-only effect, or another doubt; inactive = no such curve, though single readings can be large; an effect the other way counts as inactive or inconclusive. Potency is read from the fitted curve at half-maximal effect.

SMILES	HttQ103 aggreg	ATXN viability	HTT ATP protect	HepG2 viability	ATXN2 expr inh	TGFb SMAD3 inh
CCN1CCCC1CNC(=O)c1ccc2c(c1)NC(=O)/C(=C\c1ccc(OC)c(OC)c1)S2 (stereo not drawn)	.	.	.	13µM*	.	13µM*
C(=C\CSc1nnnn1-c1ccccc1)/CSc1nnnn1-c1ccccc1	5%	i	4%	-7%	-11%	2%
CCOC(=O)C=C[C@H](C[C@@H]1CCNC1=O)NC(=O)[C@@H](CC(=O)[C@@H](NC(=O)c1cc(C)on1)C(C)C)Cc1ccc(F)cc1	.	.	.	.	13%	.
COC(=O)c1ccc(C)c(NC(=O)CCNC(=O)c2ccc([N+](=O)[O-])cc2)c1	?	i	21%[1.9 µM]	4.5µM*	8%	-4%
CCn1cnc2cc(NCc3ccc(N(C)C)cc3)ccc21	?	?	-178%	7.1µM*!	?	10µM*
Cc1cc(Cn2cnc3c(cnn3C(C)(C)C)c2=O)ccc1F	.	.	.	-6%	.	-15%
CCN(CC)C(=O)c1oc2ccc(S(=O)(=O)N3CCCCCC3)cc2c1C	10µM*	i	3%	-20%	-1%	?
CCOc1ccc(NC(=O)c2ccc(F)c(S(=O)(=O)N(CC)Cc3ccccc3)c2)cc1	.	.	.	-28%	.	-2%
CCc1ccc(C(=O)Nc2nc3ccccc3[nH]2)cc1	.	i	.	-62%	5µM*	-13%
COc1ccc(CC(N)c2csc(NC(=O)Nc3ccc(OC)cc3)n2)cc1 (stereo not drawn)	.	?	.	-82%	?	?
C#CC1(O)CC[C@H]2[C@@H]3CCC4=CCCC[C@@H]4[C@H]3CC[C@@]21C (stereo partly drawn)	.	i	.	.	-20%	.
CN1CCN(C2=C(Cl)C(=O)C(c3cnc(N4CCCCC4)s3)=C(Cl)C2=O)CC1	6%	25µM*	42%[10 µM]	-32%	?	?
O=C(Nc1ccc(Oc2ccccc2)cc1)C1CCN(c2c3c(nc4ncnn24)CCC3)CC1	8.9µM*	?	-66%	-3%	?	?
COc1ccc(OCC(O)CNCCOc2ccccc2OC)c(C(C)(C)C)c1 (stereo not drawn)	.	.	.	-117%	.	13µM*
CCC(=O)N1CCc2cc(Br)cc(S(=O)(=O)NCCc3cccc(C)c3)c21	.	.	.	-17%	.	11µM*
CC(=O)N1CCCC(N2CCN(c3cccc(C(F)(F)F)c3)CC2)C1 (stereo not drawn)	.	i	.	-40%	28%	-3%
CN(C)CCCNc1cc(N2CCN(C)CC2)ncn1	.	.	.	5%	.	8%
Cc1cc(O)c2ccccc2c1O	?	?	-366%	.	8.9µM*	.
O=C(CCl)N(C/C=C/c1ccccc1)c1ccc2c(c1)OCCO2	?	1.3µM*	-43%	-2%	1.3µM*	?
CN(C)C(=O)COc1ccccc1C(=O)OCC(=O)N(CCC#N)c1ccccc1	.	.	.	-6%	.	-10%
CN1N=C(C(N)=O)CCC1=O	.	i	.	.	8%	.
Cc1cc(C)cc(OCC(=O)N2N=C(c3cccnc3)CC2(O)C(F)(F)F)c1 (stereo not drawn)	-14%	i	.	-35%	-7%	?
C=CC[C@@H](CC(=O)N[C@@H](CO)Cc1ccccc1)C(=O)N[C@H](COC(=O)[C@H](CC=C)CC(=O)OC(C)(C)C)Cc1c[nH]c2ccccc12	.	.	.	-15%	?	?
NNC(=O)c1cccc(COc2ccc(Br)cc2)c1	?	i	-13%[10 µM]	-8%	-34%	-3%
Cc1onc(-c2c(F)cccc2Cl)c1C(=O)OCC(=O)Nc1cccc(S(=O)(=O)N(C)C)c1	.	?	.	7.1µM*	-31%	?
SMILES	HttQ103 aggreg	ATXN viability	HTT ATP protect	HepG2 viability	ATXN2 expr inh	TGFb SMAD3 inh
COc1ccc(C)cc1NC(=O)CSc1ccc(-c2ccccn2)nn1	.	?	.	0%	14µM*	?
Cc1ccccc1N=C1Nc2ccc(Cl)cc2N[C@]12C[C@H]1CCCC(=O)N3CC[C@@H](C2)[C@@H]13	.	.	.	8%	.	4%
O=c1c2ccc(Cl)cc2nc(-c2ccc([N+](=O)[O-])cc2)n1O	6.3µM*	i	-66%	-23%	?	-9%
CN[C@@H]1[C@H](O[C@@H]2O[C@H](C)[C@@](O)(CO)[C@H]2O[C@H]2[C@H](O)[C@H](O)[C@H](N=C(N)N)[C@@H](O)[C@@H]2N=C(N)N)O[C@@H](CO)[C@H](O)[C@H]1O	.	.	-48%	.	.	.
CSc1ccccc1NC(=O)COc1ccc(Cl)cc1Cl	?	i	16%[10 µM]	-35%	9%	?
Cc1ccc(OCc2ccc(-c3nc(C#N)c(NCc4ccccc4Cl)o3)o2)cc1	.	20µM*	.	-62%	?	?
CCOC(=O)c1ccc(N2C(=O)c3n[nH]c(C)c3C2c2cccnc2)cc1 (stereo not drawn)	-7%	i	-20%[0.074 µM]	4%	2%	-1%
CCN(CC)CCNC(=O)c1ccc(NC(=O)c2cccc(S(=O)(=O)N3CCc4ccccc43)c2)cc1	.	i	.	-48%	-16%	?
CC(=O)NC(c1ccccc1)c1cc([N+](=O)[O-])c2cccnc2c1O (stereo not drawn)	2.8µM*	?	-42%[10 µM]	3%	?	?
CCN(CC)S(=O)(=O)c1ccc2c(c1)N(CC(=O)NCCCN1CCN(c3cc(Cl)ccc3C)CC1)C(=O)CO2	.	.	.	13µM*	?	?
CCCC[n+]1ccn(C2=C([O-])c3ccccc3C(=O)/C2=N\S(=O)(=O)c2ccc(Br)cc2)c1	?	?	.	-44%	-11%	6.3µM*
Cc1ncc2c(c1CNC(=O)c1cncs1)CCN(C(=O)c1ccsc1)C2	.	i	.	.	.	.
C[C@]12CC[C@@H](O)C[C@@H]1CC[C@@H]1[C@@H]2CC[C@]2(C)C=CC[C@@H]12	.	.	-38%	.	.	.
CC(/C=C1\SC(=O)N(CCCC(=O)O)C1=O)=C\c1ccccc1	?	i	4%[10 µM]	-7%	1.3µM*	?
